Here are results for 40 compounds from PubChem BioAssay (Tox21).

Inconclusive results are not listed. Unmarked numbers belong to inactive results. Active and inactive are the calls of the source. Calls follow the shape of the full dose curve.
% is scaled to controls: 0 for no effect and ±100 for the full control effect; potency is read from the fitted curve at half-maximal effect.

The assay is described as follows: p53 small molecule agonists, cell-based qHTS assay with human liver microsomes: qHTS cell viability counter screen (AID 1963579). Also: nearly all actives have a fitted effect of over 45% in size. Particulars: p53RE-bla HCT-116 viability, ATP luminescence, 16 h, HLM; series mostly up to 66 µM; activity change, negative = cytotoxicity: at the top concentration. From the text:
National Center for Advancing Translational Sciences [NCATS]
Division of Preclinical Innovation [DPI]
U.S. Environmental Protection Agency [EPA]
National Institutes of Environmental Health Sciences [NIEHS]
National Toxicology Program [NTP]
U.S. Food and Drug Administration [FDA]
p53, a tumor suppressor protein, is activated following cellular insult, including DNA damage and other cellular stresses. The activation of p53 regulates cell fate by inducing DNA repair, cell cycle arrest, apoptosis, or cellular senescence. The activation of p53, therefore, is a good indicator of DNA damage and other cellular stresses. […] The activation of the reporter gene under culture conditions can be detected by fluorescence intensity. This cell line was used to screen the Tox21 10K compound library in the condition of presence of human liver microsomes and to identify agonists that activate the p53 signaling pathway after in vitro metabolic activation (Ooka et al., Archive of Toxicology 96:1975-1987, 2022).
Tox21 Assay Protocol Summary:
The p53RE-bla cells were dispensed at 4,000cells/3ul/well in 1536-well black-clear bottom plates. After the assay plates were incubated at 37 C, 5% CO2 incubator for 5 hours, 23 nL of compounds dissolved in DMSO, positive controls or DMSO only was transferred to the assay plate. Following compound addition, 3 uL of human liver microsomes (XenoTech, Kansas City, KS) at final concentration of 0.5 mg/mL and 1uL of B-Nicotinamide adenine dinucleotide 2'-phosphate (NADPH) at final concentration of 0.5 mg/mL were transferred to the assay plate. The plates were incubated at 37 C for 16 hours. 1 uL of LiveBLAzer detection mixture was added to each well and the plates were incubated at room temperature in the dark for 2 h. Fluorescence intensity at 460 and 530 nm emission and 405 nm excitation were measured by an Envision plate reader. For cell viability readout that measures cytotoxicity, 4 ul/well of CellTiter-Glo reagent was added into the assay plates using a Flying Reagent Dispenser. After 30 min incubation at room temperature, the luminescence intensity in the plates was measured using a ViewLux plate reader.
Take `Cn1ccc2cc3c(cc21)CCN3C(=O)Nc1cccnc1`: the activity change, negative = cytotoxicity is -7.75% [at 13.5 µM].

Regarding `NC(=O)CCCCC1CCSS1` (stereo not given), the “activity change, negative = cytotoxicity” value was -24.8% [at 30.3 µM]. Turning to `CCCc1ncc(C[n+]2ccccc2C)c(N)n1`, the “activity change, negative = cytotoxicity” value was -14.2% [at 30.3 µM]. On the same count and under the same terms, the value for `CC(Cc1ccc(O)c(O)c1)C(C)Cc1ccc(O)c(O)c1` (stereo not given) was -15.9%; that for `O=C(O)CCCCCCCCCCCBr` was -3.84%. For `Cc1cc(Cl)c(C)cc1Cl`, the “activity change, negative = cytotoxicity” value is -3.73%.

Consider `C[C@]12CC[C@@H]3c4ccc(O)cc4CC[C@H]3[C@@H]1CC[C@@H]2OC(=O)CCC1CCCC1`, for which the Potency result is “inactive”.

Take `CO/N=C(/C(=O)N[C@@H]1C(=O)N2C(C(=O)O)=C(Cn3nnc(C)n3)CS[C@H]12)c1csc(N)n1`: the “activity change, negative = cytotoxicity” value is 32.9% [at 30.3 µM]. As for `COc1cc(-c2ccc(=O)[nH]n2)ccc1OC(F)F`, the “activity change, negative = cytotoxicity” value was 5.92% [at 30.3 µM].

Consider `CSC(=O)c1cccc2nnsc12`, for which the “activity change, negative = cytotoxicity” value is -10.9%. For `CC/C=C\CCOC(C)OCC` (stereo not given), the “activity change, negative = cytotoxicity” value is 6.48% [at 30.3 µM]. As for `Fc1ccc(C(c2ccc(F)cc2)N2CCN(C/C=C/c3ccccc3)CC2)cc1`, the “activity change, negative = cytotoxicity” value was -12.9% [at 30.3 µM]. For `CCCCCCCC#N`, the Potency was 32.4 µM (active). For the compound `COC(=O)C1=C(C)NC(C)=C(C(=O)OCCCN2CCC(c3ccccc3)(c3ccccc3)CC2)C1c1cccc([N+](=O)[O-])c1` (stereo not given), the “activity change, negative = cytotoxicity” value was -11.2% [at 30.3 µM]. Still for that read-out and setting: the value for `Nc1nc(-c2ccccc2)cs1` was 5.18%.

For `CC(=O)NCCCS(=O)(=O)O`, the “activity change, negative = cytotoxicity” value was -8.49% [at 30.3 µM].

On to `COc1nccnc1CC(C)C`, for which the “activity change, negative = cytotoxicity” value is 3.83%.

Regarding `CCCCCCCCCCCCCCCBr`, the “activity change, negative = cytotoxicity” value was 0.0593% [at 30.3 µM].

With `Nc1ccn([C@@H]2O[C@H](CO)[C@@H](O)[C@@H]2O)c(=O)n1`, the “activity change, negative = cytotoxicity” value was 1.08%. Same read-out and setting: the value for `N[C@@H](CCC(=O)N[C@@H](CS)C(=O)NCC(=O)O)C(=O)O` was -1.1% [at 13.5 µM].

Take `C=CCCC(=O)O`: the “activity change, negative = cytotoxicity” value was 3.12%. The same measure, in the same setting: to `Nc1c(I)cc(I)c(C(=O)N(CCC(=O)O)c2ccccc2)c1I` belongs -0.309% [at 30.3 µM]; to `O=C(O)CN(CCOCCOCCN(CC(=O)O)CC(=O)O)CC(=O)O`, 0.622% [at 0.249 µM]. Still for that read-out and setting: to `C=CC(C)(C)CC(=O)OC` belongs -6.22%. Turning to `CC1(C)[C@@H](O)CC[C@]2(C)[C@H]3C(=O)C=C4[C@@H]5C[C@@](C)(C(=O)O)CC[C@]5(C)CC[C@@]4(C)[C@]3(C)CC[C@@H]12`, the Potency was 32 µM (active). In the case of `CCCC(=O)OCC`, the “activity change, negative = cytotoxicity” value is -1.25%. In the case of `O=C(Nc1ncc([N+](=O)[O-])s1)c1cccs1`, the “activity change, negative = cytotoxicity” value is -18.9% [at 30.3 µM].

In the case of `CCCc1ccc(OC)cc1`, the “activity change, negative = cytotoxicity” value was -10.5%. With `CCCCNCC`, the “activity change, negative = cytotoxicity” value was -4.25%. On the same count and under the same terms, the value for `CN1CCN(C)CC1` was -5.51%. Regarding `OCCN1CCN(CCO)CC1`, the “activity change, negative = cytotoxicity” value was 2.65%. In the case of `Cc1ccc(C=O)cc1C`, the “activity change, negative = cytotoxicity” value is 6.18%. Same read-out and setting: to `c1ccc2c(c1)ccc1c3ccccc3ccc21` belongs -1.97% [at 30.3 µM]; to `CNCC[C@@H](Oc1ccccc1C)c1ccccc1`, 6.36% [at 30.3 µM]. For the compound `CC(C)(C)c1cc(O)c(C(C)(C)C)cc1O`, the “activity change, negative = cytotoxicity” value is 13.5%.

Consider `Cc1nnc(SCC2=C(C(=O)O)N3C(=O)[C@@H](NC(=O)Cn4cnnn4)[C@H]3SC2)s1`, for which the “activity change, negative = cytotoxicity” value is 7.46% [at 30.3 µM].

Regarding `CN(CCCN1c2ccccc2CCc2ccccc21)CC(=O)c1ccc(Cl)cc1`, the “activity change, negative = cytotoxicity” value was 10.5% [at 30.3 µM]. In the case of `Nc1nc2ccc([N+](=O)[O-])cc2s1`, the Potency was 28.9 µM (active).

On to `CC(S)C(C)S` (stereo not given), for which the “activity change, negative = cytotoxicity” value was -2.32%. With `O=C1Nc2ccc(Cl)cc2[C@@](C#CC2CC2)(C(F)(F)F)O1`, the “activity change, negative = cytotoxicity” value was 0.85% [at 30.3 µM].
